The values that follow come from PubChem BioAssay (NCATS).

Values joined by “and” are separate entries in the source; they are usually repeats but may differ in a detail not shown here. Identical values can stand only once. Inconclusive results are not listed. Active and inactive are the calls of the source. Unless noted, calls come from the whole dose curve; as a rule, active = well fitted curve in the direction sought with a large enough effect; inconclusive = small, poorly fitted or top-dose-only effect, or another doubt; inactive = no such curve, though single readings can be large; an effect the other way counts as inactive or inconclusive.

Assay [1] deals with Arylsulfatase A (Homo sapiens) (UniProt P15289). Nature of the assay: qHTS screen for enhancers of Arylsulfatase A (ASA1): LOPAC Validation Assay (AID 720538). The conditions noted are these: outcome: dose series up to 57.5 µM. In a few lines: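 MLD patient fibroblasts (SV40, ASA-I179S), 1536-well; adhere 6 hrs; cpd 48h, 37 degree C, 5% CO2; pNCS 0.5mM final in lysis buffer, 14h RT; stop 1N NaOH final; fluor. Ex525/Em598.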
Arylsulfatase A (Homo sapiens), sequence (P15289 whole entry, looked up): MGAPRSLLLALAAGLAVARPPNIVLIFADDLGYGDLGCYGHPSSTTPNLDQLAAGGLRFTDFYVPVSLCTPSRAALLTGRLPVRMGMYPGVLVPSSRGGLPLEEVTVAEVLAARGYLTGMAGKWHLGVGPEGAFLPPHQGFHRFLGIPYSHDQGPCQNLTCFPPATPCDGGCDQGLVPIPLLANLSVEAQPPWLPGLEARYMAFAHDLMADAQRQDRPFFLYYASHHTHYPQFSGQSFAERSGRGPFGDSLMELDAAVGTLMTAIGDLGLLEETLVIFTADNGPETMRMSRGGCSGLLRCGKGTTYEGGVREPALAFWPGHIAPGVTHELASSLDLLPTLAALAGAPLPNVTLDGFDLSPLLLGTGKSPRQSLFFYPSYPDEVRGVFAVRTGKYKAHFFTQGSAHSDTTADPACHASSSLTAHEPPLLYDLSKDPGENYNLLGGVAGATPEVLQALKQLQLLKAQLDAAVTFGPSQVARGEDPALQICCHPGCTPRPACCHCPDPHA
In general terms: Quantitative high-throughput screening tests each substance at several concentrations.

The nature of assay [2]: qHTS for compounds that reverse cellular toxicity of Amyloid beta (A-beta) peptide in yeast: LOPAC Validation Assay (AID 720559).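 Note: plate controls were DMSO for no effect and equimolar ferric chloride plus clioquinol rescue for full effect.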 In a few lines:
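Medium dispensed, compounds pinned, A-beta yeast suspension added; plates held at 30 C for 48 hr; absorbance measured at 600 nm to gauge growth; values scaled between DMSO and FeCl3/clioquinol (equimolar) controls.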

A short description of assay [3]: qHTS for Activators of Parkin Expression: LOPAC Validation Assay (NLuc Reporter) (AID 720572). In a few lines:
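NLuc signal, read 10 min after reagent and following a prior FLuc read, is normalized to DMSO (0) and positive controls (100%). Cells: neuronal Parkin-promoter coincidence reporter line; compounds tested 7-point, 24 h, 37 C, 5% CO2.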

The nature of assay [4]: qHTS for Activators of Parkin Expression: LOPAC Validation Assay (FLuc Reporter) (AID 720573). In a few lines:
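Cells seeded, 24 h; compounds pinned, 7-pt dose response; 24 h at 37 C/5% CO2; volume reduced; FLuc reagent 10 min RT; luminescence read. Normalization: DMSO = 0, positive control = 100%.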

Assay [5] in a line: qHTS assay for small molecule agonists of the antioxidant response element (ARE) signaling pathway measured by Nrf2-dependant transcriptional activity (AID 720636; active = well fitted curve in the direction sought with a large enough effect in the repeat runs; an effect the other way counts as inactive or inconclusive;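 note: HepG2 cells with an ARE-driven luciferase reporter; % of control where 0% means no effect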). In a few lines: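 Attachment 6 hr at 37 C, then compound versus DMSO vehicle for 16 hr in ARE-luc HepG2 cells (1% dialyzed FBS); luminescence recorded 30 min after ONE-Glo addition at room temperature.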
The nature of assay [6]: qHTS assay for small molecule agonists of the antioxidant response element (ARE) signaling pathway measured by Nrf2-dependant transcriptional activity - cell viability counter screen (AID 720653; active = well fitted curve in the direction sought with a large enough effect in the repeat runs; an effect the other way counts as inactive or inconclusive; note: % is set by controls: 0 for no effect and ±100 for the full control effect). The conditions noted are these: ARE-bla HepG2 viability, CellTiter-Glo ATP luminescence, 16 h; stronger effect = lower value. In a few lines: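 ARE-bla HepG2 cells treated with compounds for 16 h at 37C; this counter screen measures viability as intracellular ATP by CellTiter-Glo luminescence after 30 min at room temperature.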

Assay [7] deals with T1, Hexokinase-4 (Homo sapiens) + Glucokinase regulatory protein (Homo sapiens) (UniProt P35557+Q14397). As to the kind of experiment: qHTS assay for inhibitors of recombinant human GCK-GKRP interaction: Diaphorase-coupled assay (AID 743205). In a few lines: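 25 mM Hepes pH 7.6, 5 mM glucose, 0.4 mM ATP, 4 U/ml G6PDH; 10 nM each GST-GCK/FLAG-GKRP. Kinetic fluorescence read, 1/min × 30 min. Normalized: DMSO ± enzyme = max/min.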
T1 sequence (P35557 whole entry, looked up): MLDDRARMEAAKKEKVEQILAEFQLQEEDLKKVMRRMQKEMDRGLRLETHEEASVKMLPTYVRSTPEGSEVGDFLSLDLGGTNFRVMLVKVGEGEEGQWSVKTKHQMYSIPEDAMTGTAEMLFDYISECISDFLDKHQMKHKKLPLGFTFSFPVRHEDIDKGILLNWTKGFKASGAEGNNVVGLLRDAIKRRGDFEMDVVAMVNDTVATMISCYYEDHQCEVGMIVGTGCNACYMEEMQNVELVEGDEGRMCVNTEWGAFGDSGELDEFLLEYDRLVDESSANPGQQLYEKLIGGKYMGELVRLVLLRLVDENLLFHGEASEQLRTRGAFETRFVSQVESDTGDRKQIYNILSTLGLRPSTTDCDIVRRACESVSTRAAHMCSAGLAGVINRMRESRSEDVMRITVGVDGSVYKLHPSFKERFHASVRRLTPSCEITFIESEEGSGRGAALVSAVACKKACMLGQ
T1 sequence (Q14397 whole entry, looked up): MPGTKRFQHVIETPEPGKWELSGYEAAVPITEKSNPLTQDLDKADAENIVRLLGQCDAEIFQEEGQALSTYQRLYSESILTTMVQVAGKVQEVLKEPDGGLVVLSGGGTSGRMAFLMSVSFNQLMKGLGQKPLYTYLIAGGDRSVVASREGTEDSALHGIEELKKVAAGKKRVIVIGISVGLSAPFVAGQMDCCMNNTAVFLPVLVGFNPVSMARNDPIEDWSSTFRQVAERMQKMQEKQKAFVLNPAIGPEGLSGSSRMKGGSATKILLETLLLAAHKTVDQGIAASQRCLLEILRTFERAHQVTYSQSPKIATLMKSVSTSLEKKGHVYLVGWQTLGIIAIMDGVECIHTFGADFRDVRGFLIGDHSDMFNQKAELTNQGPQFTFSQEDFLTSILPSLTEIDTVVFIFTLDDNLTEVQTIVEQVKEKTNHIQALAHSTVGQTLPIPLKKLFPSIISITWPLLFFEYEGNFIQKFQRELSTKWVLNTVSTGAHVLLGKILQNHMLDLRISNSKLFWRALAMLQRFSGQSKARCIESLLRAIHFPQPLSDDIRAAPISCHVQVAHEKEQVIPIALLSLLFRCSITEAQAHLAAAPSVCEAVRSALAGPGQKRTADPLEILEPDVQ

The target in assay [8] is T1, Hexokinase-4 (Homo sapiens) + Glucokinase regulatory protein (Homo sapiens). Nature of the assay: qHTS assay for inhibitors of recombinant human GCK-GKRP interaction: HTRF assay (AID 743207).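 Note: 0% = DMSO with GCK present and -100% = DMSO wells lacking GCK.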 In a few lines:
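5 nM GST-GCK + 5 nM FLAG-GKRP + 2 uM S6P, pH 7.1 buffer (25 mM Hepes, 2 mM MgCl2, 25 mM KCl, 1 mM DTT, Tween/BSA); pin-transferred cpd; anti-FLAG XL665/anti-GST K; 60 min RT; HTRF.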

Assay [9] is described as follows: qHTS Assay for Identifying Gametocytocidal Compounds (AID 743244).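 For max response: % is set by controls: 0 for no effect and ±100 for the full control effect; actives lower the fluorescent signal which means gametocytes are killed.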 Note: potency is the fitted concentration of half-maximal effect. The conditions noted are these: P. falciparum 3D7 stage III-V gametocytes, alamarBlue, 72 h; max response: stronger effect = lower value. In a few lines: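 P. falciparum 3D7 stage III–V gametocytes (20,000 cells/well) were exposed to compounds for 72 h at 37 °C, 5% CO2. AlamarBlue was then added for 24 h; decreased resorufin fluorescence (Ex 525/Em 598 nm) indicated loss of viability.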

Assay [10] in a line: qHTS assay for cell viability of HEK293 cells (AID 743288). Note: % is set by controls: 0 for no effect and ±100 for the full control effect; nearly all actives have a fitted effect of over 50% in size. The conditions noted are these: ATP luminescence (CellTiter-Glo), 18 h; max response: stronger effect = lower value. In a few lines:
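Viable-cell counts were inferred from luciferase-based ATP content in HEK293 cells seeded at 2,000/well, pre-incubated ≥5 h, then dosed with DMSO-solubilised compounds for 18 h at 37 C.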

A short description of assay [11]: qHTS assay for cell viability of the p53RE-bla HCT-116 cell line (AID 743292). Note: % is set by controls: 0 for no effect and ±100 for the full control effect; nearly all actives have a fitted effect of over 55% in size. In a few lines: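 Compound-exposed HCT-116 (p53RE-bla) cells, 4,000 per well, were kept 16 h at 37 C following a 5 h preincubation. Cell number was estimated from total ATP by CellTiter-Glo luminescence read after 30 min at room temperature.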
A short description of assay [12]: qHTS profiling for inhibitors of Plasmodium falciparum (3D7) proliferation (AID 743322; call rule not given here;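 note: infected erythrocytes exposed to compound for 72 h before lysis; 100% = DMSO vehicle wells and 0% = 0.29 µM artemisinin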). The conditions noted are these: P. falciparum 3D7 proliferation; at 28.7 µM (top of the series) unless noted. In a few lines:
(§1)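 Parasite DNA was quantified by SYBR Green I fluorescence (ex 485, em 535 nm) after overnight lysis in saponin/Triton buffer at room temperature. Cultures at 0.3% parasitemia and 2.5% hematocrit were first exposed to compound for 72 h at 37 C; signals were normalised to artemisinin (0.29 uM) and vehicle wells.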

Assay [13] can be described thus: qHTS profiling for inhibitors of Plasmodium falciparum (DD2) proliferation (AID 743323; call rule not given here). The conditions noted are these: lower = more inhibition; at 28.7 µM (top of the series) unless noted. In a few lines: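 SYBR Green fluorescence (ex 485, em 535 nm) of lysed cultures gives parasite DNA content; wells normalized to artemisinin (0.29 uM) and DMSO controls. Infected red cells: 0.3% parasitemia, 2.5% hematocrit, 72 h, 37 C.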

Assay [14] can be described thus: qHTS profiling of the MIPE4 collection as inhibitors of Plasmodium falciparum (3D7) proliferation (AID 743344; call rule not given here;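 note: scaled between DMSO vehicle wells and 0.29 µM artemisinin as full inhibition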). Conditions: P. falciparum 3D7 in erythrocytes, SYBR Green DNA fluorescence, 72 h; at 28.5 µM (top of the series) unless noted. In a few lines: as §1
The nature of assay [15]: qHTS profiling of the MIPE4 collection as inhibitors of Plasmodium falciparum (DD2) proliferation (AID 743345; call rule not given here). The conditions noted are these: P. falciparum Dd2 in erythrocytes, SYBR Green DNA, 72 h; at 28.5 µM (top of the series) unless noted. In a few lines:
as §1

Assay [16] can be described thus: qHTS profiling of the MIPE4 collection as inhibitors of Plasmodium falciparum (DD2) proliferation (Rep 2) (AID 743346; call rule not given here). Conditions: P. falciparum Dd2 in erythrocytes, SYBR Green DNA, 72 h; at 28.5 µM (top of the series) unless noted. In a few lines:
as §1

A short description of assay [17]: qHTS profiling of the MIPE4 collection as inhibitors of Plasmodium falciparum (HB3) proliferation (AID 743347; call rule not given here;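 note: plate controls were DMSO vehicle wells for no effect and artemisinin wells for full effect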). Conditions: P. falciparum HB3 in erythrocytes, SYBR Green DNA, 72 h; at 28.5 µM (top of the series) unless noted. In a few lines:
as §1

Assay [18] in a line: qHTS assay for small molecule antagonists of the retinoid-related orphan receptor gamma (ROR-gamma) signaling pathway - cell viability counter screen (AID 720652; active = well fitted curve in the direction sought with a large enough effect in the repeat runs; an effect the other way counts as inactive or inconclusive;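 note: CHO reporter cells with doxycycline-induced ROR-gamma expression; compound exposure lasted 16 hr before ATP read; % is set by controls: 0 for no effect and ±100 for the full control effect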). In a few lines: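 CHO RORE-LUC/TET-ROR line, 1,000 cells/well, 37 C 5% CO2 5 hr; cpd or DMSO + doxycycline induction, 16 hr. CellTiter-Glo, 30 min RT, luminescence = ATP content.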
Assay [19] has as its target T1, Hexokinase-4 (Homo sapiens) + Glucokinase regulatory protein (Homo sapiens). Nature of the assay: qHTS assay for inhibitors of recombinant human GCK-GKRP interaction: ADP-Glo assay (AID 743206).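 Note: plate controls were DMSO plus enzyme for no effect and no enzyme for full effect.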 In a few lines:
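Pin-transferred compounds meet a 15 nM GST-GCK/15 nM FLAG-GKRP/2 uM S6P mix (dispense concentrations). ATP is then added to 0.4 mM final with 5 mM glucose, and the reaction runs 60 min at room temperature. ADP is quantified luminescently.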

The nature of assay [20]: qHTS profiling for inhibitors of Plasmodium falciparum (HB3) proliferation (AID 743324).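 Note: 100% = DMSO vehicle wells and 0% = artemisinin-treated control wells.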 The conditions noted are these: Plasmodium falciparum HB3 blood-stage proliferation; at 28.7 µM (top of the series) unless noted. In a few lines:
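SYBR Green fluorescence (485 ex/535 em) of lysed cultures, incubated overnight at room temperature in the dark, quantifies parasite DNA. Infected erythrocytes at 0.3% parasitemia and 2.5% hematocrit were exposed 72 h; values normalized to DMSO and 0.29 uM artemisinin controls.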

For the molecule `C[C@]12CCC(=O)C=C1CC[C@@H]1[C@@H]2[C@@H](O)C[C@@]2(C)[C@H]1CC[C@]2(O)C(=O)CO`, the outcome in [1], in assay [2], in assay [4], in assay [5], in [7] and in [8] was inactive. Further, the Potency result in assay [3] and in assay [11] was “inactive” in each case. In addition, the max response in assay [6] was -2.33% (inactive); in assay [9], 5.84% (inactive) and 30.7% (inactive); in assay [10], -17.5% (inactive). Moreover, the remaining parasite growth % (stronger effect = lower value) in [12] stood at 98.9%. In assay [13], this molecule registered an activity, percent of control of 92.4%.

Turning to `Nc1ncnc2nc(-c3ccc(N4CCOCC4)nc3)cc(-c3cccc(Br)c3)c12`, the outcome in assay [1] and in assay [2] was inactive. For the same molecule, in [9], the max response is -13.8% (inactive).

For the molecule `Cc1ccccc1C(OCCN(C)C)c1ccccc1` (stereo not given), the result in assay [1], in [2], in [4], in [5], in assay [7] and in assay [8] was inactive. Moreover, the Potency result in assay [3] is “inactive”. The max response was -8.13% (inactive) in [6]; 21.5% (inactive) and -9.62% (inactive) and 11.5% (inactive) in assay [9]; -14.1% (inactive) in assay [10]. For the same molecule, the parasite growth, % of DMSO control in [14] amounted to 64.6%. Also, the parasite growth remaining, % of DMSO control (lower = more inhibition) in [15] is 60.2%. Moreover, the parasite growth, % of control (lower = inhibition) in assay [16] is 40.2%. In assay [17], this molecule came in with a growth, % of control of 87.3%.

Consider `NC(=O)c1cnccn1`, for which the outcome in assay [1], in [2], in assay [4], in assay [5], in assay [18] and in assay [7] was inactive. For the same molecule, the outcome in [19] and in assay [8] was inactive. Besides, the Potency entry in assay [3] and in assay [11] was “inactive” in each case. Also, the max response is 6.82% (inactive) and 7.56% (inactive) in [6]; -3.29% (inactive) and 14.5% (inactive) in [9]; 4.61% (inactive) and 0.671% (inactive) in assay [10]. Further, the parasite growth, % of DMSO control in [14] is 97.3%. Also, the parasite growth remaining, % of DMSO control (lower = more inhibition) in assay [15] is 94.9%. Also, in [16], the parasite growth, % of control (lower = inhibition) is 45.3%. This molecule also displayed a growth, % of control in assay [17] of 105%.

As to `CC(=O)Oc1ccccc1C(=O)O`, the outcome in [1], in [2], in assay [4], in [5], in [18] and in assay [7] was inactive. Moreover, in assay [8], the result was inactive. Moreover, the Potency entry in assay [3] and in [11] was “inactive” throughout. Besides, the max response in assay [6] is -2.6% (inactive) and -0.828% (inactive) and 18.8% (inactive); in [9] it was -2.57% (inactive) and 13.2% (inactive); in [10], -2.25% (inactive) and -4.16% (inactive) and -2.23% (inactive). In assay [14], this molecule yielded a parasite growth, % of DMSO control of 93.6%. The same molecule had a parasite growth remaining, % of DMSO control (lower = more inhibition) in assay [15] of 90.5%. Besides, the parasite growth, % of control (lower = inhibition) in assay [16] came out at 90.6%.

Consider `CCn1cc(C(=O)O)c(=O)c2cc(F)c(N3CCNC(C)C3)c(F)c21` (stereo not given), for which the result in assay [1], in assay [2], in [4], in [7] and in assay [8] was inactive. In addition, the Potency result in [3] is “inactive”. Further, the max response in [9] is 19.5% (inactive) and 11.6% (inactive) and 13.2% (inactive). Further, the parasite growth, % of DMSO control in assay [14] amounted to 49.1%. The same molecule returned a parasite growth remaining, % of DMSO control (lower = more inhibition) in [15] of 68.3%. In addition, in [16], the parasite growth, % of control (lower = inhibition) came to 83.6%. In assay [17], this molecule showed a growth, % of control of 91.5%.

Regarding `CCc1cc(Nc2nccc(-c3c(-c4ccc(OC)c(C(=O)Nc5c(F)cccc5F)c4)nc4ccccn34)n2)c(OC)cc1N1CCC(N2CCN(S(C)(=O)=O)CC2)CC1`, the Potency in assay [9] was 3.72 µM (active). For the same molecule, in [12], the remaining parasite growth % (stronger effect = lower value) was -0.479%. The same molecule registered an activity, percent of control in [13] of 0.369%. Moreover, in assay [20], the remaining proliferation (% of control), lower = more inhibition was -0.677%. The parasite growth, % of DMSO control in assay [14] was 4.93%. In [15], this molecule returned a parasite growth remaining, % of DMSO control (lower = more inhibition) of 6.42%. Besides, the parasite growth, % of control (lower = inhibition) in assay [16] stood at 14.9%.

`NS(=O)(=O)c1cc2c(cc1Cl)NC=NS2(=O)=O`: the result in assay [2], in assay [4], in assay [5], in assay [18], in [7] and in assay [8] was inactive. The Potency result in [3] and in assay [11] was “inactive” each time. Also, the max response is -14.4% (inactive) in [6]; -0.751% (inactive) and 21.2% (inactive) in [9]; -1.12% (inactive) in assay [10]. This molecule also displayed a parasite growth, % of DMSO control in assay [14] of 88.5%. The molecule further yielded a parasite growth remaining, % of DMSO control (lower = more inhibition) in [15] of 91.5%. Besides, in assay [16], the parasite growth, % of control (lower = inhibition) is 125%. The growth, % of control in assay [17] was found to be 105%.
